The list is not random: actives were taken first. Their share in the collection is about 12%.
PI5P4Ka inh = qHTS for Inhibitors of phosphatidylinositol 5-phosphate 4-kinase (PI5P4K); Phosphatidylinositol 5-phosphate 4-kinase type-2 alpha (Homo sapiens), P48426; PI5P4Kalpha enzyme, ADP-Glo luminescence, 60 min; stronger effect = lower value; max response, %; 330,000 compounds, 1.2% hits; active = max response of -50% or lower; inconclusive = between -30% and -50%; inactive = -30% or higher; note: value at the top dose of about 77 µM
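Quantitative HTS of the MLSMR library against PI5P4Kalpha with substrate. ATP added last at 5 microM final; room temperature, 60 minutes. Remaining ATP depleted, ADP converted and read as luminescence.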
JMJD2A Tudor = qHTS Assay for Inhibitors of JMJD2A-Tudor Domain | Lysine-specific demethylase 4A (Homo sapiens), O75164 | AlphaScreen JMJD2A-Tudor / H3K4me3 peptide binding | Potency, µM (titrated, usually from 114 µM), actives largely listed as inhibitors | 390,000 compounds, 4.4% hits | AID 504339, 2011; note: nearly all actives have a fitted effect of over 50% in size
PLK1 PBD block = qHTS for Inhibitors of PLK1-PDB (polo-like kinase 1 - polo-box domain): Primary Screen. Serine/threonine-protein kinase PLK1 (Homo sapiens), P53350. Plk1 PBD binding of FITC phosphopeptide, fluorescence polarization. Potency, µM, usual class: inhibitors. 360,000 compounds, 2.8% hits. AID 720504, 2013; note: series mostly up to about 57 µM; nearly all actives have a fitted effect of over 65% in size
BAZ2B block = qHTS Assay for Inhibitors of BAZ2B; Bromodomain adjacent to zinc finger domain protein 2B (Homo sapiens), Q9UIF8; AlphaScreen BAZ2B-H3K14Ac peptide displacement; Potency, µM (titrated, usually from 114 µM), hits mostly inhibitors; 360,000 compounds, 4.4% hits; note: nearly all actives have a fitted effect of over 60% in size
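AlphaScreen displacement of biotin-H3(5-23)K14Ac peptide (50 nM final) from BAZ2B (50 nM final) in PBS pH 7.4, 0.01% Tween-20; complex preformed 30 min RT, then compounds (top 110 uM) 30 min RT, beads 20 min dark.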
HP1b binding inh = HTS for Inhibitors of HP1-beta Chromodomain Interactions with Methylated Histone Tails | Chromobox protein homolog 1 (Homo sapiens), P83916 | AlphaScreen HP1-beta / biotin-H3K9me3 peptide binding | Potency, µM (top dose mostly 114 µM), actives largely listed as inhibitors | 390,000 compounds, 0.56% hits | AID 540317, 2011; note: nearly all actives have a fitted effect of over 70% in size
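Compound inhibition of the preformed complex between 50 nM HP1-beta and 50 nM biotinylated H3K9me3 peptide was read by AlphaScreen. Buffer was PBS pH 7.4 with 0.01% Tween-20. Incubations ran 30 min at room temperature, with 10 ug/mL donor/acceptor beads.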
G9a block = qHTS Assay for Inhibitors of Histone Lysine Methyltransferase G9a | Histone-lysine N-methyltransferase EHMT2 (Homo sapiens), Q96KQ7 | G9a H3K9 monomethylation, AlphaScreen, 2 h | Potency, µM (highest dose often 102 µM), most hits filed as inhibitors | 350,000 compounds, 8.8% hits | AID 504332, 2011; note: nearly all actives have a fitted effect of over 75% in size
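Compounds were preincubated with 20 nM G9a for 15 min, after which biotinylated H3K9 peptide (500 nM) and SAM (20 uM) started a 2 h room-temperature reaction. Monomethylated product was quantified by antibody-based AlphaScreen chemiluminescence.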
A number is an active result; [ ] = remark or other dose. Unless noted, calls come from the whole dose curve; as a rule, active = well fitted curve in the direction sought with a large enough effect; inconclusive = small, poorly fitted or top-dose-only effect, or another doubt; inactive = no such curve, though single readings can be large; an effect the other way counts as inactive or inconclusive.

What do the screens show for `CCCCOc1ccc(C2=CSC3=NCCN23)cc1[N+](=O)[O-]`?
PI5P4Ka inh: inactive; JMJD2A Tudor: inconclusive; PLK1 PBD block: inactive; BAZ2B block: inactive; HP1b binding inh: inactive; G9a block: inconclusive

What do the screens show for `COc1ccc(/C=N/OCC(=O)OCC(=O)N(C)c2ccccc2)cc1`?
PI5P4Ka inh: inactive; JMJD2A Tudor: inactive; PLK1 PBD block: inactive; BAZ2B block: inactive; HP1b binding inh: inactive; G9a block: 50µM

What do the screens show for `CC(=O)Nc1ccccc1-c1nc2ccccc2n(CC(=O)Nc2cccc(C)c2C)c1=O`?
JMJD2A Tudor: inactive; BAZ2B block: inactive; HP1b binding inh: inactive; G9a block: inconclusive

How did Nc1nc(CN2CCc3ccccc3C2)nc(Nc2ccccc2)n1 do in these assays?
PI5P4Ka inh: inactive; JMJD2A Tudor: 79.4µM; PLK1 PBD block: inactive; BAZ2B block: 50.1µM; HP1b binding inh: inactive; G9a block: inconclusive

What do the screens show for `CC(=O)Nc1ccc2nc(SCc3ccccc3)sc2c1`?
JMJD2A Tudor: inactive; BAZ2B block: inactive; HP1b binding inh: inactive; G9a block: inactive

Results for Cn1cccc1CN1CCC[C@]2(N[C@H](c3ccccc3)[C@@H]3C(=O)N(Cc4ccccc4)C(=O)[C@@H]32)C1=O ?
PI5P4Ka inh: inactive; PLK1 PBD block: inactive

Results for COc1ccc(-c2n[nH]c3c2cnc2cc(OC)c(OC)cc23)cc1 ?
JMJD2A Tudor: inactive; BAZ2B block: inactive; HP1b binding inh: inactive; G9a block: inactive[12.7 µM]

What do the screens show for `O=C1NC(=O)C2(CCCCCCCCCCC2)N1`?
PI5P4Ka inh: inactive; JMJD2A Tudor: inactive; PLK1 PBD block: inactive; BAZ2B block: inactive; HP1b binding inh: inactive; G9a block: inactive

What do the screens show for `Cc1cccc(NC(=O)C2CCN(S(=O)(=O)c3cccc4nonc34)CC2)c1`?
PI5P4Ka inh: inactive; JMJD2A Tudor: inactive; PLK1 PBD block: inactive; BAZ2B block: inactive; HP1b binding inh: inactive; G9a block: inactive

How did COc1ccc(C(=O)c2coc3ccc(O)c(CN4CCCCC4)c23)cc1 do in these assays?
PI5P4Ka inh: inactive; JMJD2A Tudor: inactive; PLK1 PBD block: inactive; BAZ2B block: inactive; HP1b binding inh: inactive; G9a block: 25.1µM

Results for COc1ccc(N2CCN(C(CNS(=O)(=O)c3cccs3)c3cccnc3)CC2)cc1 (stereo not drawn) ?
PI5P4Ka inh: inactive; JMJD2A Tudor: inconclusive; PLK1 PBD block: inactive; BAZ2B block: inconclusive; HP1b binding inh: inactive; G9a block: 89µM

Results for Cc1cccc(NC(=O)c2sc(-n3nc(C)c(Cc4ccc5c(c4)OCO5)c3C)nc2C)c1C ?
JMJD2A Tudor: inactive; BAZ2B block: inactive; HP1b binding inh: inactive; G9a block: inactive

How did CCOc1ccc(-c2oc3cc(Cl)ccc3c(=O)c2O)cc1OC do in these assays?
JMJD2A Tudor: inactive; BAZ2B block: inactive; HP1b binding inh: inactive; G9a block: inactive

How did CCOC(=O)c1c(-c2ccc(Br)cc2)csc1NC(=O)c1ccccc1F do in these assays?
JMJD2A Tudor: inactive; BAZ2B block: inactive; HP1b binding inh: inactive; G9a block: inactive

Results for Cc1cc(C(=O)COC(=O)C2=COCCO2)c(C)n1-c1ccc2c(c1)OCO2 ?
PI5P4Ka inh: inactive; JMJD2A Tudor: inactive; PLK1 PBD block: inactive; BAZ2B block: 50µM; HP1b binding inh: inactive; G9a block: inconclusive

What do the screens show for `CN(C)S(=O)(=O)c1ccc(NC(=O)COC(=O)c2ccccn2)cc1`?
PI5P4Ka inh: inactive; JMJD2A Tudor: inconclusive; PLK1 PBD block: inactive; BAZ2B block: inconclusive; HP1b binding inh: inactive; G9a block: 50µM

How did Cc1ccc(NS(=O)(=O)c2ccc3[nH]c(=O)oc3c2)c(C)c1 do in these assays?
PI5P4Ka inh: inactive; JMJD2A Tudor: inconclusive; PLK1 PBD block: 30µM; BAZ2B block: inactive; HP1b binding inh: inactive; G9a block: inactive

Results for CCn1cc(S(=O)(=O)c2ccc(C)cc2C)c(=O)c2cc(F)c(N3CCCC3)cc21 ?
JMJD2A Tudor: inactive; BAZ2B block: inactive; HP1b binding inh: inactive; G9a block: inactive

What do the screens show for `CC(Nc1cccc([N+](=O)[O-])c1)C(=O)Nc1ccc(S(=O)(=O)N2CCCC2)cc1` (stereo not drawn)?
PI5P4Ka inh: inactive; JMJD2A Tudor: inactive; PLK1 PBD block: inactive; BAZ2B block: inactive; HP1b binding inh: inactive; G9a block: 50.1µM

Results for O=C(N=C1c2ccccc2CN1c1ccc(F)cc1)c1ccc(Cl)nc1 ?
PI5P4Ka inh: inactive; JMJD2A Tudor: inactive; PLK1 PBD block: inactive; BAZ2B block: inactive; HP1b binding inh: inactive; G9a block: 22µM

What do the screens show for `Cc1cc(=O)[nH]c(NN=Cc2c(Cl)cccc2Cl)n1`?
PI5P4Ka inh: inactive; JMJD2A Tudor: inactive; PLK1 PBD block: inactive; HP1b binding inh: inactive

How did CN=C1S/C(=C\c2ccc(O)c(Br)c2)C(=O)N1C do in these assays?
PI5P4Ka inh: -78.7; JMJD2A Tudor: inactive; PLK1 PBD block: inactive; BAZ2B block: inactive; HP1b binding inh: inactive; G9a block: inactive[2.33 µM]

Results for O=C(COC(=O)Cc1ccc(Cl)cc1)NCc1ccco1 ?
PI5P4Ka inh: inactive; JMJD2A Tudor: 56µM; PLK1 PBD block: inactive; HP1b binding inh: inconclusive

What do the screens show for `CC(=O)c1ccc(N2CCN(C(=O)c3nn(C)c4c3CS(=O)(=O)c3ccccc3-4)CC2)cc1`?
PI5P4Ka inh: inactive; JMJD2A Tudor: inconclusive; PLK1 PBD block: 27µM; BAZ2B block: inactive; HP1b binding inh: inactive; G9a block: inactive

How did Cc1cc2c(cc1C)[n+](C)cn2CC(O)COCc1ccccc1 (stereo not drawn) do in these assays?
JMJD2A Tudor: inconclusive; PLK1 PBD block: inactive; BAZ2B block: inactive; HP1b binding inh: inactive; G9a block: 5.6µM

Screening results as filed in PubChem.
